# According to PubChem BioAssay (NCI):
# This is part of a sample that, as a whole, favours compounds with a hit. Of some 79,000 tested, about 15% had one in any assay. Unmarked numbers belong to inactive results. Calls of active or inactive are those of the source. Rule as the data show it: active = growth inhibition above about 70%; inactive = the rest.
# Experiment: NCI Yeast Anticancer Drug Screen. Data for the CLN2oe strain (AID 163);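 also: 0% = growth of vehicle-only control cultures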
# Conditions: S. cerevisiae CLN2oe strain, hits give high values
# Method: Growth inhibition of yeast strains with defined genetic alterations is measured as a screen for potential anti-cancer activity. Selected strains with alterations in DNA damage repair or cell cycle control were exposed to compounds and growth inhibition was measured relative to vehicle treated controls. The strain used in this assay is CLN2oe
Structure (SMILES),growth inhibition (at 1.2 µM),growth inhibition (at 3.7 µM),growth inhibition (at 11.0 µM),growth inhibition (at 33.0 µM),growth inhibition (at 100.0 µM)
CC/C(=C(\c1ccccc1)c1ccc(OCC[N+](C)(C)C)cc1)c1ccccc1,-7%,10%,98% (active),99% (active),99% (active)
O=[N+]([O-])c1ccc2[nH]c3c(-c4ccccc4)nccc3c2c1,-8%,38%,96% (active),96% (active),96% (active)
COC(=O)/C(C#N)=C\NC(=S)C(N)=S,21%,40%,96% (active),100% (active),98% (active)
Oc1ccc(N=Nc2ccc(Cl)cc2)cc1,25%,45%,97% (active),99% (active),99% (active)
Fc1ccc(Nc2ccc3ccccc3c2)cc1,2%,-2%,-1%,-11%,44%
Cc1ccc(S(=O)(=O)NC(=O)C2C(=O)CC3(CCCCC3)CC2=O)cc1,-12%,1%,4%,77% (active),84% (active)
C[n+]1c(/C=C/c2ccc(/C=N/NC(=O)c3ccc(C(=O)N/N=C/c4ccc(/C=C/c5cn6ccccc6[n+]5C)cc4)cc3)cc2)cn2ccccc21,47%,91% (active),91% (active),95% (active),89% (active)
CC(C)=CCc1c2c(c(O)c3c(=O)c(-c4ccc(O)c(O)c4)coc13)C=CC(C)(C)O2,-32%,-5%,95% (active),91% (active),81% (active)
